Among all 31,000 sequences or so, about 1,400 (4.5%) were called active.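 Rule for the calls: active = median seed-adjusted z-score above 1 or below -1; inactive = the rest.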 The full list was thinned out, with actives kept by preference.
test: Novel Modifiers of Survival Motor Neuron (SMN) Protein: Gene Identification via Genome-wide siRNA Screen; settings: HEK293T SMN2-luciferase reporter, siRNA knockdown, 72 h; actives lie on both sides;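 note: luminescence tracks full-length SMN protein made from the SMN2 reporter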
Outline: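 HEK293T cells stably carrying an SMN2 promoter/splicing cassette–luciferase reporter were reverse-transfected with 1 pmol siRNA per well (druggable-genome library, 3 siRNAs per gene) and grown 72 h at 37 °C. Luminescence, normalized to negative-control siRNA and log10-transformed, was scored as MAD.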

Sequence | median seed-adjusted z-score
GAACAACUCUUGUGAGAUUTT against STC2 | -0.00039 (inactive)
GGUACUUCGUGAUCCGCAUTT against NECAP2 | -0.539 (inactive)
GGAUUCUCAGUUACACUUATT against SLC25A3 | -0.495 (inactive)
GAUCCAAGCUAAUAUGAGATT against TGM5 | 0.0181 (inactive)
GAAUCUCACAAUUAUGUAUTT against NCK2 | -0.397 (inactive)
CAGCAGUUAUGGACCAGUUTT against AMD1 | -0.211 (inactive)
GAGAUGAACCGGAACAUCATT against LOC650864 | 0.214 (inactive)
GACACCUUCUUAGACGAUATT against AMPD1 | 0.378 (inactive)
AGGAGAUCGUCGUCACUGATT against NNMT | -0.095 (inactive)
GAUUACCCUUAGAUCAUAUTT against NARG1 | -1.02 (active)
GCGAAUGAGUGGUAGAGGATT against ARHGAP21 | 0.229 (inactive)
CACCAGGACCAGUUAAAAATT against MVD | -0.561 (inactive)
GGAAAAAUAUCCAGCAAAATT against UBE2E2 | -1.77 (active)
GUCUUCAUGUAUGUCUUUUTT against GJB1 | 0.152 (inactive)
CCUUGGAGGAGAUCGCUGATT against TEKT2 | -0.349 (inactive)
CCAUGCUCCAGUUAUCUUUTT against SLC10A6 | -0.803 (inactive)
AAAGCACAGUGUUAAAUGATT against TAC1 | 0.0499 (inactive)
GGCUUGAUAUUUGACAGAATT against BBOX1 | 0.152 (inactive)
CAUCGGUGCCCAGAAGUCATT against SSBP4 | 0.254 (inactive)
CCAUCAUCGACACACCCAATT against PRSS27 | 1.03 (active)
CGGUUCCUUUAUUACCAAATT against TNFRSF21 | 0.225 (inactive)
GGGUUCACCUCAGAGAGCATT against DPF3 | 0.242 (inactive)
GAGUCGGAGUCGAAGUAGATT against NKTR | -1.1 (active)

Sequence | median seed-adjusted z-score
GAACUGCUCAGGACUAUAATT against TBRG1 | -1.47 (active)
GCAGCAACCUUGUCAUCCATT against ZNF692 | 0.556 (inactive)
ACAAGAUGACCAACACUAATT against ARHGAP1 | -1.14 (active)
GCAUCUAUGUCAACAAGAUTT against POLR2I | -3.27 (active)
GGAUUCUUGUUGGACUAAUTT against RHBDD1 | 0.00277 (inactive)
GCUUUCAUCGGCUCCAUAATT against CARM1 | 0.317 (inactive)
GAUACGCCCUUAUAAUGCATT against ZBTB11 | -0.105 (inactive)
GGUGACCGGUUACUUGGGATT against FFAR1 | 0.248 (inactive)
GCAGCUGUUUGGAACCAAATT against TRIM47 | 0.707 (inactive)
AGUCAGAGUUGAACAGGUATT against AREG | 0.104 (inactive)
CAAUAUCUGCUGUUAGCAATT against SCARB2 | -0.244 (inactive)
GAAUAUUCCUAUAGUGAUATT against MYOZ2 | 0.315 (inactive)
GGCUGUGCAUAAACGAGAATT against GTF2E1 | 1.76 (active)
GCUUCAUUGUGGACCGGCATT against GALNTL4 | 0 (inactive)
GCUCAUAAAUGAGAAGCUATT against PCDHB16 | -0.523 (inactive)
AGAUUGUAGUUGUGGAUCATT against CDH15 | 0 (inactive)
CAUCUGAUCCGGGAAAUCATT against GALNT14 | 0 (inactive)
CAAGAUUCUUGACCUUGAATT against PDP2 | -0.0726 (inactive)
CGAUGGUAUUGACUAAGUUTT against HSPA1L | -1.27 (active)
AGUGGGUGCUGAACCAUGATT against FES | 0.402 (inactive)
CGAUGGUUGACAAUCCAGATT against NDUFS5 | -1.35 (active)
GGCUCAAGGGCUUUGCUGATT against ADSSL1 | 0.0976 (inactive)
CAUGGGCUCUAUUACGCUUTT against SPEN | -1.69 (active)

Sequence | median seed-adjusted z-score
GAUAUGACCGCGAAACCAATT against RPA4 | 0.132 (inactive)
GACAAUAUCCUACCCAUUUTT against SLC25A16 | 0.0479 (inactive)
GCACUUGUAAGAACUGGUATT against POSTN | -0.45 (inactive)
GCCGGAAACAAAUACGUGATT against ZNF677 | -0.441 (inactive)
UCGUGGACCUGGUCUGUUATT against OGDHL | -0.0878 (inactive)
GUCCUUUAACUGAAGCUUUTT against NDUFB9 | -0.982 (inactive)
GCAACAGUAUUUCGGUAUATT against CHEK1 | -5.1 (active)
GCCUCUAUUUGAUAAGCGATT against NAP1L1 | 0.263 (inactive)
GGCUAUUGAUUGUCCACAUTT against L2HGDH | -0.346 (inactive)
GAACCGCCCUCCUGAUUAATT against WNT3A | -0.66 (inactive)
ACAAUAAGCUGGACCUCUATT against TLR9 | -0.0834 (inactive)
GGAAGAUUACAACCGAACATT against ARHGEF12 | 0.136 (inactive)
GUGUCCAACAGAUACGGAATT against DSCAM | -0.527 (inactive)
GGUCGAGUUCUACUACAAATT against IPO11 | -0.245 (inactive)
GCAUAGAUGUGGAUAGCUUTT against CFTR | -1.23 (active)
GCAGGAGACUCAAAGAUUUTT against DDO | -0.202 (inactive)
CUGUUGAGGUUGUUAUUGATT against GABPA | 1.43 (active)
CUGUGAAGAUAGAAGGAUATT against CAPZA1 | -0.0237 (inactive)
GCAUGUUGUUGAUCAUGGATT against MAFB | 0.674 (inactive)
CCAUCACGUUCAUUACCUUTT against GAN | -1.07 (active)
GGAACACCCGUUUAACAAATT against ASH2L | -0.464 (inactive)
GGAUAUCUUCUAUGAUCUATT against SMAD7 | -0.25 (inactive)
GGGCUAGAUCUGUAUCUUATT against TSC22D3 | 0.0129 (inactive)
